Measured values from PubChem BioAssay AID1159580 (chemical genetic matrix, 2015).
Several values for one entry are separate records, joined by “and”; a condition that tells them apart may be missing. Identical values can stand only once. Hit rate of the full screen: of about 5,500 compounds, about 2,000 (36%) were called active. Inconclusive results (about 18%) are left out. No stated cut-off is given here; in the data, active means normalized growth mostly below about 0.91 (no sharp cut-off); inconclusive means no clear call, values can overlap the other calls; inactive means mostly above about 0.92. This is one part of the list.

Assay: chemical genetic growth profiling, strain panel (AID 1159580);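 further: tested at 20 µM; growth read once vehicle control cultures reached saturation at 30 °C; 1 = growth at the plate median or of vehicle wells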
Conditions: S. cerevisiae deletion strains, growth OD

Measured: normalized growth

CCN(CC)CCOC(=O)c1ccc(N)cc1
inactive: locus YAL013W, strain DEP1, stronger effect = lower value 0.955 | locus YAL021C, strain ccr4, stronger effect = lower value 0.964 | locus YAL026C, strain drs2, stronger effect = lower value 0.989 | locus YAL030W, strain snc1, stronger effect = lower value 0.986 | locus YAL040C, strain CLN3, stronger effect = lower value 1.04 | locus YBL061C, strain skt5, stronger effect = lower value 0.999 | locus YBR009C, strain hhf1, stronger effect = lower value 0.95 | locus YBR021W, strain FUR4, stronger effect = lower value 1.01 | locus YBR023C, strain chs3, stronger effect = lower value 0.976 | locus YBR171W, strain sec66, stronger effect = lower value 0.988 | locus YBR229C, strain ROT2, stronger effect = lower value 1.01 | locus YBR231C, strain swc5, stronger effect = lower value 1.01 | locus YBR279W, strain paf1, stronger effect = lower value 0.979 | locus YCL011C, strain gbp2, stronger effect = lower value 0.955 | locus YCL016C, strain dcc1, stronger effect = lower value 0.963 | locus YCL029C, strain bik1, stronger effect = lower value 0.989 | locus YCL061C, strain MRC1 (second series), stronger effect = lower value 0.977 | locus YCL061C, strain MRC1, stronger effect = lower value 0.975 | locus YCL069W, strain vba3, stronger effect = lower value 0.972 | locus YCR088W, strain abp1, stronger effect = lower value 0.978 | locus YDL005C, strain med2, stronger effect = lower value 0.99 | locus YDL035C, strain GPR1, stronger effect = lower value 1.01 | locus YDL040C, strain nat1, stronger effect = lower value 1 | locus YDL074C, strain BRE1, stronger effect = lower value 1.03 | locus YDL101C, strain DUN1, stronger effect = lower value 1.01 | locus YDL134C, strain PPH21, stronger effect = lower value 1.01 | locus YDL185W, strain tfp1, stronger effect = lower value 0.995 | locus YDL192W, strain arf1, stronger effect = lower value 0.986 | locus YDR001C, strain nth1, stronger effect = lower value 0.973 | locus YDR069C, strain doa4, stronger effect = lower value 0.998 | locus YDR101C, strain arx1, stronger effect = lower value 1 | locus YDR137W, strain rgp1, stronger effect = lower value 0.98 | locus YDR150W, strain NUM1, stronger effect = lower value 0.999 | locus YDR159W, strain sac3, stronger effect = lower value 0.928 | locus YDR162C, strain NBP2, stronger effect = lower value 1.01 | locus YDR195W, strain ref2 0.999 | locus YDR297W, strain sur2, stronger effect = lower value 0.986 | locus YDR318W, strain mcm21, stronger effect = lower value 0.977 | locus YDR334W, strain swr1, stronger effect = lower value 0.982 | locus YDR335W, strain msn5, stronger effect = lower value 0.981 | locus YDR363W, strain ESC2, stronger effect = lower value 1.01 | locus YDR388W, stronger effect = lower value 0.997 | locus YDR392W, strain spt3, stronger effect = lower value 0.928 | locus YDR502C, strain sam2, stronger effect = lower value 0.997 | locus YEL003W, strain gim4, stronger effect = lower value 0.98 | locus YEL037C, strain rad23, stronger effect = lower value 0.989 | locus YEL061C, strain CIN8 (second series), stronger effect = lower value 0.978 | locus YEL061C, strain CIN8, stronger effect = lower value 1.01 | locus YER002W, strain NOP16, stronger effect = lower value 0.984 | locus YER015W, strain faa2, stronger effect = lower value 1 | locus YER016W, strain bim1, stronger effect = lower value 0.979 | locus YER110C, stronger effect = lower value 0.999 | locus YER111C, strain swi4, stronger effect = lower value 0.977 | locus YER155C, strain BEM2 (second series), stronger effect = lower value 1.06 | locus YER155C, strain BEM2, stronger effect = lower value 1 | locus YER167W, strain BCK2, stronger effect = lower value 1 | locus YFR010W, strain ubp6, stronger effect = lower value 0.988 | locus YGL078C, strain dbp3, stronger effect = lower value 0.997 | locus YGL086W, strain mad1, stronger effect = lower value 0.994 | locus YGL167C, strain pmr1, stronger effect = lower value 0.997 | locus YGL173C, strain kem1, stronger effect = lower value 0.994 | locus YGL227W, strain vid30, stronger effect = lower value 0.984 | locus YGL240W, strain doc1, stronger effect = lower value 1.01 | locus YGL248W, strain PDE1, stronger effect = lower value 1.01 | locus YGL253W, strain hxk2, stronger effect = lower value 0.963 | locus YGR078C, strain PAC10, stronger effect = lower value 1.01 and 0.99 | locus YGR135W, strain pre9, stronger effect = lower value 0.997 | locus YGR229C, strain SMI1, stronger effect = lower value 0.964 | locus YGR252W, strain gcn5, stronger effect = lower value 0.998 | locus YHR013C, strain ard1, stronger effect = lower value 0.969 | locus YHR027C, strain rpn1, stronger effect = lower value 0.97 | locus YHR030C, strain SLT2, stronger effect = lower value 1 and 1.05 | locus YHR079C, strain IRE1 (second series), stronger effect = lower value 0.981 | locus YHR079C, strain IRE1, stronger effect = lower value 1.04 | locus YHR094C, strain hxt1, stronger effect = lower value 0.983 | locus YHR129C, strain ARP1, stronger effect = lower value 1.01 | locus YHR142W, strain chs7, stronger effect = lower value 0.972 | locus YHR200W, strain rpn10, stronger effect = lower value 0.997 | locus YIL066C, strain RNR3, stronger effect = lower value 1.01 | locus YIL073C, strain SPO22, stronger effect = lower value 0.969 | locus YIL125W, strain kgd1, stronger effect = lower value 0.995 | locus YIR030C, strain dcg1, stronger effect = lower value 0.993 | locus YJL092W, strain hpr5, stronger effect = lower value 0.992 | locus YJL095W, strain BCK1 (second series), stronger effect = lower value 0.993 | locus YJL095W, strain BCK1, stronger effect = lower value 1.03 | locus YJL115W, strain asf1, stronger effect = lower value 0.98 | locus YJL129C, strain trk1, stronger effect = lower value 0.989 | locus YJL134W, strain LCB3, stronger effect = lower value 0.999 | locus YJL154C, strain vps35, stronger effect = lower value 0.987 | locus YJL164C, strain tpk1, stronger effect = lower value 0.961 | locus YJL166W, strain qcr8, stronger effect = lower value 1.02 | locus YJL168C, strain set2, stronger effect = lower value 0.993 | locus YJL187C, strain SWE1 (second series), stronger effect = lower value 1.01 | locus YJR043C, strain POL32, stronger effect = lower value 1.01 | locus YJR066W, strain TOR1, stronger effect = lower value 0.999
